# Screening data: PubChem BioAssay, Buhrlage Lab, Dana-Farber Cancer Institute and Novartis Institutes for BioMedical Research (Cambridge, Mass)
# Only some compounds are listed: those with a hit (about 13% of all), similar ones and a draw of the others.
# USP28 block – inhibitors of human USP28 deubiquitinase | purified USP28, Ub-rhodamine cleavage fluorescence, 30 min | Ubiquitin carboxyl-terminal hydrolase 28 (Homo sapiens), Q96RU2 | 47,000 tested, 3% active | inhibition, % at 25 µM
# USP17 inh – inhibitors of human USP17 deubiquitinase | 47,000 tested, 6.5% active | purified USP17, Ub-rhodamine cleavage fluorescence, 3 h | AID 1645855, 2021 | inhibition, % at 50 µM | Ubiquitin carboxyl-terminal hydrolase 17-like protein 5 (Homo sapiens), A8MUK1
# USP30 inh – inhibitors of human USP30 deubiquitinase. inhibition, % at 25 µM. purified USP30, Ub-rhodamine cleavage fluorescence. 47,000 tested, 5.3% active. Ubiquitin carboxyl-terminal hydrolase 30 (Homo sapiens), Q70CQ3
# Target sequence (Q70CQ3 whole entry, looked up): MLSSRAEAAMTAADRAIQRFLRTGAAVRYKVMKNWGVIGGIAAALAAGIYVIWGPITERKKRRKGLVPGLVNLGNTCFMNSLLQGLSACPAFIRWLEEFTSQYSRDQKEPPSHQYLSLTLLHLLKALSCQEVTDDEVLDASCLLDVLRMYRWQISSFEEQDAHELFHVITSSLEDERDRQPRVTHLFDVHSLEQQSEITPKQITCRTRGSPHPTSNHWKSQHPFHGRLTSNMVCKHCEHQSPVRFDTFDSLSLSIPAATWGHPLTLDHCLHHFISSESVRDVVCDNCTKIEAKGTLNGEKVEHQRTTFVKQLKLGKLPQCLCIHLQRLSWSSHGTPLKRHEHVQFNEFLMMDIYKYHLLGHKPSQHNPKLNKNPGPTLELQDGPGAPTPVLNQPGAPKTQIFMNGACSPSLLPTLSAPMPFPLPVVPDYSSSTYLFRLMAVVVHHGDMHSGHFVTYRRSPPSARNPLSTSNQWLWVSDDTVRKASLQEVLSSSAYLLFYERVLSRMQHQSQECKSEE
# USP8 inh – inhibitors of human USP8 deubiquitinase. AID 1645853, 2021. inhibition, % at 20 µM. Ubiquitin carboxyl-terminal hydrolase 8 (Homo sapiens), P40818. 47,000 tested, 4.2% active. purified USP8, Ub-rhodamine cleavage fluorescence, 30 min
# OTUD3 inh – inhibitors of human OTUD3 deubiquitinase; inhibition, % at 25 µM; purified OTUD3, Ub-rhodamine fluorescence, 2 h; 47,000 tested, 0.7% active; OTU domain-containing protein 3 (Homo sapiens), Q5T2D3; AID 1645858, 2021
# Numbers without * were called inactive; i = inactive; nt = no result given. Rule as the data show it: active = inhibition above about 30%; inactive = the rest.
SMILES,USP28 block,USP17 inh,USP30 inh,USP8 inh,OTUD3 inh
Cc1ccc(C)c(NC(=O)C[n+]2cc(-c3ccc(F)cc3)n3c2CCC3)c1,8.8,5.5,6.9,10.7,9.7
CCc1ccc(OCC(=O)Nc2c(C)nc3scc(C)n3c2=O)cc1,-4.1,-7.1,-5.4,-8.4,-5.8
CCCc1cc(C2CCCN2C(=O)c2cc(-c3ccco3)on2)no1 (configuration not stated),4.0,46.8*,-36.0,-9.7,14.0
O=C1O[C@@H]2C[C@H]3C[C@@H]2[C@@H]1[C@H]3C(=O)N1CCN(c2ccccc2)CC1,-1.5,-26.2,0.7,3.7,0.3
Cc1nc(N2CCN(C)CC2)cc(N2CCN(S(=O)(=O)c3ccccc3)CC2)n1,-24.3,-17.5,-75.6,-11.0,-2.7
COc1ccc(S(=O)(=O)Nc2cccc(-c3cn4cccc(C)c4n3)c2)cc1OC,1.4,0.7,5.4,-0.4,0.8
CCCCNc1nc2c(-c3ccccc3)nnn2c2ccccc12,-3.9,68.2*,8.9,2.3,1.8
CN(c1ccc(Oc2ccc(C(F)(F)F)cn2)cc1)S(=O)(=O)c1ccccc1,17.0,38.0*,-4.2,72.9*,7.8
O=C(Nc1ccc2nc(NS(=O)(=O)c3ccccc3)sc2c1)C1CCCCC1,0.3,7.4,2.6,2.1,3.6
Cc1ccc(C)c(OCCCn2c(CCNC(=O)C3CCCCC3)nc3ccccc32)c1,2.5,8.6,14.1,6.8,8.9
O=C(NCc1ccc2c(c1)OCO2)c1[nH]nc2c1CCc1ccccc1-2,24.2,60.0*,56.9*,41.0*,7.0
CC(C)Cc1nc2sc3c(SCC(=O)Nc4ccc(Br)cc4)ncnc3c2c2c1COC(C)(C)C2,-6.1,-25.7,-11.7,-3.0,-0.2
Cc1cccc(-c2c3c(=O)n(C)c(=O)n(C)c3cn2CCc2ccccc2)c1,-5.7,-34.6,-31.1,-134.7,-7.7
O=C(Nc1ccc2c(c1)OCCO2)c1ccc(N2CCCCC2)nn1,59.1*,17.5,2.1,0.2,5.4
CC1Cc2ccccc2N1C(=O)Cc1csc(NC(=O)c2ccc(=O)[nH]c2)n1 (configuration not stated),-33.6,22.9,-134.9,46.9*,-28.7
O=C(Nc1ccc(S(=O)(=O)Nc2cc(Cl)cc(Cl)c2)cc1)c1c(F)cccc1Cl,15.6,43.5*,25.0,-11.0,9.2
Cn1nc(C(=O)N2CCCCC2)c2c1CCN(C(=O)CCC(=O)NCc1ccccc1)C2,11.9,5.8,21.8,0.9,12.7
CCOC(=O)c1noc2ncn(Cc3nc(-c4ccccc4Cl)oc3C)c(=O)c12,5.9,-4.9,-1.7,-0.3,6.9
COCCOc1ccc(C(=O)N[C@H](C)c2nc3cc(-c4ccccc4F)ncn3n2)cc1,0.1,0.3,8.4,2.9,0.1
CC(=O)N[C@@]12CN(Cc3ccc(N4CCCC4=O)cc3)CC[C@@H]1CN(C(C)=O)C2,-3.1,-0.2,-13.9,5.6,-1.8
O=C(Cn1c(=O)n(CC(=O)NC2CCCC2)c(=O)c2ccccc21)Nc1ccc(F)cc1,42.3*,67.1*,70.5*,37.3*,41.3*
Cc1ccc(-n2c(N)c(C(=O)NCCc3ccccc3F)c3nc4ccccc4nc32)cc1,3.1,25.9,-21.3,33.5*,5.8
O=C(COc1cccc2ccc(N3CCC(Cc4ccccc4)CC3)nc12)Nc1cccc(Cl)c1,5.0,39.2*,2.0,84.2*,2.5
Cn1c(CN2CCOCC2)nnc1SCc1ccc(F)cc1,0.2,3.7,7.2,3.0,0.4
COc1ccc(NC(=O)C2C3C=CC4(O3)C2C(=O)N(Cc2ccccc2)C4C(=O)NC2CCCCC2)cc1 (configuration not stated),-0.1,11.8,39.5*,12.2,10.4
SMILES,USP28 block,USP17 inh,USP30 inh,USP8 inh,OTUD3 inh
CCc1cc2c(C)cc(=O)oc2c(CN2CCC(Cc3ccccc3)CC2)c1O,8.1,0.2,1.4,-1.1,3.9
Cc1cccc(C)c1Nc1nc(CN2CCOCC2)nc2sc3c(c12)CCCC3,0.9,4.1,0.3,9.9,7.1
O=C(/C=C/c1cccc([N+](=O)[O-])c1)Nc1nc2n(n1)C(c1ccccc1)CC(=O)N2 (configuration not stated),28.7,19.3,37.6*,-50.4,22.1
CC(C)CCN1Cc2c(C(=O)Nc3ccccc3)ncn2-c2ccccc2S1(=O)=O,-10.6,-9.8,-12.9,3.0,-15.3
O=C(c1[nH]nc2c1COc1ccccc1-2)N1CCN(c2ccccn2)CC1,7.1,-14.3,-30.9,50.3*,6.3
O=S(=O)(C1CC1)N1CCOC2(CCCN(c3ncc(F)cn3)C2)C1 (configuration not stated),14.6,16.2,35.3*,15.8,12.9
COc1ccc(C2CCCCCN2C(=O)c2ccnc(C)n2)cc1 (configuration not stated),-4.9,5.3,7.9,11.3,-1.7
COc1ccc(C2CCCCCN2C(=O)Cn2ccccc2=O)cc1 (configuration not stated),5.1,nt,-8.1,67.1*,-9.9
O=C(O)c1ccccc1C(=O)Nc1ccc(SC(C(=O)Nc2cccc(Cl)c2)c2ccccc2)cc1 (configuration not stated),33.8*,51.3*,17.2,25.7,28.4
CC1=C(C(=O)NCc2ccccc2)C(c2ccc(C)cc2)n2ncnc2N1 (configuration not stated),8.8,10.6,34.0*,3.9,11.2
CCC1=C(c2ccc(C)cc2)S(=O)(=O)NC1=NCC(=O)NCc1ccccc1F,13.0,60.3*,27.2,-1.6,9.7
COc1ccc(NC(=O)C2c3ccccc3C(=O)N(C3CCCC3)C2c2cccs2)c(OC)c1 (configuration not stated),13.2,18.0,39.9*,21.2,16.9
COCC1CN(S(=O)(=O)c2cccc(F)c2)Cc2ccnn2C1 (configuration not stated),8.3,6.8,17.0,-4.8,14.4
COc1ccc(S(=O)(=O)Nc2ccc3nc(NC(C)=O)sc3c2)cc1OC,-3.7,0.3,-8.7,-2.2,-8.7
COc1ccc(C(=O)Nc2sc3c(c2C(=O)NCc2cccnc2)CCCC3)cc1,26.5,66.5*,13.9,25.9,40.2*
CNS(=O)(=O)Cc1ccccc1CNC(=O)c1c(-c2ccccc2)noc1C,-0.7,6.4,-2.4,17.3,2.5
CC(C)NC(=O)N1CCOC2(CCCN(c3ccccn3)C2)C1 (configuration not stated),-36.0,-38.1,-98.1,-72.3,-27.4
CCc1nc2ccccc2c(C(=O)OCc2ccc(Cl)cc2)c1C,-15.1,-5.8,-50.0,-4.9,-7.8
O=C(Nc1cc(C(F)(F)F)cc(C(F)(F)F)c1)c1c(F)cccc1Cl,32.7*,17.2,32.7*,21.0,13.7
Cn1cc(-c2nc(C(=O)Nc3ccc(C#N)cc3)cs2)c2cccnc21,-90.1,-24.7,-199.7,85.5*,-57.7
Cc1nn(-c2ccccc2)c2c1N=C1C(Cl)=CC(Cl)=CN1C21C(=O)Nc2ccccc21 (configuration not stated),49.6*,82.1*,15.3,93.7*,11.6
O=C(Nc1ccccc1F)C1CN(C(=O)c2ccc3c(c2)OCO3)C1,0.1,-1.8,-15.5,-16.8,0.7
